From publication PMC7826789 (International Journal of Molecular Sciences, 2021)

Columns and labels:
Conditions in all cases: Compound Concentration (nM):1000
EIF2AK1 = tested on: EIF2AK1
EPHA1 = tested on: EPHA1
EPHA2 = tested on: EPHA2
EPHA3 = tested on: EPHA3
EPHA4 = tested on: EPHA4
EPHA5 = tested on: EPHA5
EPHA6 = tested on: EPHA6
EPHA7 = tested on: EPHA7
EPHA8 = tested on: EPHA8
EPHB1 = tested on: EPHB1
EPHB2 = tested on: EPHB2
EPHB3 = tested on: EPHB3
EPHB4 = tested on: EPHB4
EPHB6 = tested on: EPHB6
ERBB2 = tested on: ERBB2
ERBB3 = tested on: ERBB3
ERBB4 = tested on: ERBB4
ERK1 = tested on: T1, ERK1
T1 construct: gene MAPK3

ERK2 = tested on: T2, ERK2
T2 construct: gene MAPK1

ERK3 = tested on: T3, ERK3
T3 construct: gene MAPK6
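Note: KINOMEscan scanMAX binding as percent activity remaining versus control; lower means stronger binding.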

SMILES	Percent Control (EIF2AK1) [%]	Percent Control (EPHA1) [%]	Percent Control (EPHA2) [%]	Percent Control (EPHA3) [%]	Percent Control (EPHA4) [%]	Percent Control (EPHA5) [%]	Percent Control (EPHA6) [%]	Percent Control (EPHA7) [%]	Percent Control (EPHA8) [%]	Percent Control (EPHB1) [%]	Percent Control (EPHB2) [%]	Percent Control (EPHB3) [%]	Percent Control (EPHB4) [%]	Percent Control (EPHB6) [%]	Percent Control (ERBB2) [%]	Percent Control (ERBB3) [%]	Percent Control (ERBB4) [%]	Percent Control (ERK1) [%]	Percent Control (ERK2) [%]	Percent Control (ERK3) [%]
CCc1ccc(Oc2nccc(-c3c(-c4ccc(F)cc4)ncn3C3CCNCC3)n2)cc1 [SB-242719]	100	94	95	95	95	100	90	100	97	100	95	94	98	76	20	78	99	92	100	100
NS(=O)(=O)c1ccc(N/N=C2\C(=O)Nc3ccc(C(=O)NCc4ccncc4)cc32)cc1 [GW300657X]	100	100	89	100	88	94	100	100	99	100	93	98	100	16	80	53	93	100	88	87
CC(C)COC(=O)c1ccc2c(c1)/C(=C/Nc1ccc(S(N)(=O)=O)cc1)C(=O)N2 [GW416981X]	100	100	100	100	94	100	100	100	100	100	100	100	100	100	26	81	50	100	100	100
COc1ccccc1-c1cc(/C=C2\C(=O)Nc3ncc(Br)cc32)cc(Br)c1O [GW442130X]	100	100	100	98	100	100	100	100	100	100	100	100	100	42	100	95	100	87	100	100
Cc1cc(O)cc(C)c1/C=C/c1cncc(C(N)=O)c1 [GW435821X]	100	47	62	63	51	88	100	100	28	82	100	100	100	6.6	61	43	100	100	100	100
C[C@@H](Oc1cc(-n2cnc3ccc(OC4CCN(C)CC4)cc32)sc1C(N)=O)c1ccccc1Cl [GSK579289A]	62	69	100	81	97	100	96	89	81	82	77	95	100	75	79	85	90	59	100	97
COc1ccc(COc2ccc(Cc3cnc(N)nc3N)cc2OC)cc1 [GW632580X]	100	97	100	100	99	93	98	100	90	90	81	73	92	100	94	85	100	95	92	87
NS(=O)(=O)c1ccc(Nc2ncc(-c3ccccc3)o2)cc1 [GW572399X]	100	100	100	100	97	100	100	84	81	91	100	94	100	35	70	74	100	100	100	100
NS(=O)(=O)c1ccc(N/N=C2\C(=O)Nc3ccc(-c4cnco4)cc32)cc1 [GW276655]	58	79	100	85	88	89	87	100	94	96	100	86	84	58	91	76	66	75	77	87
CN(C)c1cc2c(Nc3ccc4c(cnn4Cc4ccccc4)c3)ncnc2cn1 [GW282974X]	100	89	100	98	95	33	87	95	90	90	100	75	85	24	0	–	24	100	37	–
